Compounds with a hit are over-represented: about 4.5% of the library has one in this group of screens.
DAX1 inh-1 – inhibitors of DAX1 repression of SF-1 activated StAR promoter; HEK293T StAR-luciferase reporter, SF-1/DAX-1 repression relief; inhibition, % at 6.8 µM; 370,000 tested, 1.1% active; AID 652010;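 active = inhibition above the mean over all tested compounds plus 3 SD, cut at about 3.6% in these data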;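 also: 0% = DAX-1 cells with DMSO and 100% = cells lacking DAX-1 with DMSO; higher inhibition means more luminescence from relief of DAX-1 repression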
ssDAF-12 act – S. stercoralis DAF-12 activation, primary screen | HEK293 ssDAF-12/GRIP1 lit1-tk-luc reporter, luminescence; % of 3 µM dafachronic acid response | activation, % at 6.8 µM | 370,000 tested, 1% active | AID 652126;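 active = activation above the mean over all tested compounds plus 3 SD, cut at about 0.9% in these data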;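 also: 0% = DMSO-only wells and 100% = 3 µM delta7-dafachronic acid wells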
DAX1 inh-2 – inhibitors of human orphan nuclear receptor DAX1 (NR0B1) | P51843 | HEK293 Gal4-DAX1 luciferase reporter, luminescence | inhibition, % at 6.75 µM | 340,000 tested, 0.99% active | AID 504766;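 active = inhibition above the mean over all tested compounds plus 3 SD, cut at about 4.2% in these data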;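 also: 0% = DAX1-transfected cells with DMSO and 100% = empty-vector control cells with DMSO; inhibition shows as a rise in luminescence from relieved DAX1 repression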
Target sequence (P51843 207-470 limits assumed): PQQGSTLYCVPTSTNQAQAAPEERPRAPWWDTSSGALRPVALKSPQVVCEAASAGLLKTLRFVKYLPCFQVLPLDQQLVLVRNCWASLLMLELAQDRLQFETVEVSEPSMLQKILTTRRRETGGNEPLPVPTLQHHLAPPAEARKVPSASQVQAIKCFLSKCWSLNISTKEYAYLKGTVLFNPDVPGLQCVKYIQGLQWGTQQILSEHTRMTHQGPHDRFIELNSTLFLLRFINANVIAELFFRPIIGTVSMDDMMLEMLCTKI
hcDAF-12 act – H. contortus DAF-12 activation, primary screen; HEK293 hcDAF-12 lit1-tk-luc reporter, luminescence; 0% DMSO, 100% Δ7-dafachronic acid; activation, % at 6.8 µM; 370,000 tested, 1.4% active;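 active = activation above the mean of all tested compounds plus 3 SD, cut at about 5.5% in these data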;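 also: 100% = response to 3 µM Δ7-dafachronic acid high control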
hgDAF12 agonist – activates the H. glycines DAF-12 receptor ligand-binding domain; 370,000 tested, 1.8% active; activation, % at 6.8 µM; HEK293 GAL4-hgDAF12 UAS-luciferase reporter, agonist luminescence; normalized to butyrate control;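 active = activation above a cutoff set at the mean of all screened compounds plus 3 SD, cut at about 10% in these data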;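 also: 0% = DMSO wells and 100% = sodium butyrate wells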
FXN GAA850 act – frataxin GAA850 promoter activation. activation, % at 6 µM. HEK293 lucGAA850 FXN promoter luciferase reporter, 24 h; percent of 10 µM SAHA response. 360,000 tested, 0.56% active;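 active = activation above the average of all compounds screened plus 3 SD, cutoff fixed separately per campaign, cut at about 7.5% in these data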;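 also: 0% = DMSO wells and 100% = 10 µM SAHA wells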
DAX1 conf – NR0B1 (human) inhibition, confirmation | shares compounds with DAX1 inh-1 | HEK293T StAR-promoter luciferase reporter, SF-1/DAX-1 repression | inhibition, % at 6.8 µM | 2,400 tested, 87% active;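 active = inhibition above the average of every tested compound plus 3 SD, cut at about 3.8% in these data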;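 also: 0% = DAX-1 cells with DMSO and 100% = no DAX-1 control cells with DMSO; active compounds raise luminescence by relieving repression of the StAR reporter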
SF1 mutant ctr – counter-screen for DAX1 inhibitors: nonselective inhibitors with SF-1 AF2 mutant; shares compounds with DAX1 inh-1; HEK293 StAR-luciferase, luminescence; inhibition, % at 6.8 µM; 2,400 tested, 78% active;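 active = inhibition above the mean of all tested compounds plus 3 SD, cut at about 3% in these data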;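 also: 0% = DAX-1 transfected cells with DMSO and 100% = cells without DAX-1 with DMSO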
An asterisk follows results filed as active; . = no result given.

SMILES	DAX1 inh-1	ssDAF-12 act	DAX1 inh-2	hcDAF-12 act	hgDAF12 agonist	FXN GAA850 act	DAX1 conf	SF1 mutant ctr
N[C@@H](Cc1ccc(O)c(O)c1)C(=O)O	0	-1	2	-1	-1	-1	.	.
Cc1cccc(-c2cc3nc4c(c(NCc5ccco5)n3n2)CCCC4)c1	5.0*	0	2	0	12*	6	5.4*	3.1*
COCCN(Cc1nnc(-c2cccs2)o1)C(=O)CN1C(=O)NC2(CCCCC2)C1=O	0	-1	0	-2	-5	1	.	.
CN(C)c1ccc(C=C2C=Cc3ccccc32)cc1	4.8*	0	3	6.2*	13*	3	15*	8.0*
OCc1cc(Br)ccc1OCc1nc2ccccc2s1	.	.	1	.	.	3	.	.
CCOCCCNC(=O)c1ccc(-n2c(=S)[nH]c3ccccc3c2=O)cc1	0	-1	0	0	-1	-2	.	.
Cc1c(C(=O)N2CCCCC2)oc2ccc(Br)cc12	5.5*	1	0	1	11*	2	5.8*	4.0*
OC[C@H]1O[C@H](c2nc(-c3nc(-c4cccs4)no3)cs2)C[C@@H]1O	4.8*	0	.	3	12*	-1	5.7*	3
Cc1cccc(NC(=O)c2ccc3c(=O)n4c(nc3c2)CCCCC4)n1	7.0*	-1	-1	5	8	3	6.2*	3
C/C(Cc1ccccc1)=N\NC(=O)c1ccccn1	8.5*	0	2	3	12*	2	3	1
O=C(NCCOc1ccc(Cl)cc1)c1ccc2c(c1)OCCO2	5.8*	-1	1	2	6	4	7.5*	5.4*
Cc1ccc(-n2c(SCC(N)=O)nnc2-c2ccco2)cc1	-1	-2	1	0	-1	2	.	.
CCc1ccc(CCNC(=O)OCCCN2CCC3(CCC(C)CC3)C2=O)cc1 (stereo unspecified)	-2	-2	.	-4	0	.	.	.
COc1ccc(N)c2c1C(=O)c1ccccc1C2=O	1	-1	-1	0	3	5	.	.
Cc1nc2ccc(NC(=O)CS(=O)(=O)c3ccccc3)cc2s1	6.0*	0	1	1	7	2	5.6*	3.0*
COc1ccc(C(CNC(=O)c2ccc(C)c(S(=O)(=O)Nc3ccccc3OC)c2)N2CCCC2)cc1 (stereo unspecified)	5.3*	-1	1	2	3	-6	6.2*	5.3*
CCC(c1nc2ccccc2[nH]1)n1c(=O)c(-c2ccco2)nc2ccccc21 (stereo unspecified)	0	-1	.	-2	0	.	.	.
O=C(NC1CCCCN(Cc2cccc(C(F)(F)F)c2)C1=O)c1ccc(-c2ccccc2)cc1 (stereo unspecified)	-2	-1	.	-3	-1	.	.	.
CCN(C(=O)Cn1cnc2c1c(=O)n(C)c(=O)n2C)C1CCS(=O)(=O)C1 (stereo unspecified)	0	-1	2	1	0	1	.	.
CC(=O)c1cc(-c2cc3ccccc3o2)c(=O)n2c1CCC2	0	-2	.	2	-1	.	.	.
Cc1nn2c(=O)cc(COC(=O)c3c(F)cccc3Cl)nc2s1	8.6*	0	2	1	8	4	6.4*	6.2*
CC[C@@H](CCCCCCCn1ccc2ccccc21)CCC(=O)N(c1ccccc1)c1ccccc1	0	0	.	-2	2	.	.	.
CN(C)CCCNc1nc(-c2ccc(Cl)cc2)nc2ccccc12	-1	0	1	3	2	4	.	.
O=C1CCN(Cc2ccccc2)C(=S)N1	-1	-1	2	0	-2	-1	.	.
Cc1ccc2oc(C(=O)NCCCN3CCOCC3)c(C)c2c1	6.6*	0	3	5	11*	4	8.9*	7.6*
SMILES	DAX1 inh-1	ssDAF-12 act	DAX1 inh-2	hcDAF-12 act	hgDAF12 agonist	FXN GAA850 act	DAX1 conf	SF1 mutant ctr
O=C(N/N=C/c1ccsc1)c1ccccn1	5.7*	1	5.0*	6.3*	13*	6	4.7*	3
Cc1nc(-c2ccc3c(c2)OCO3)cs1	0	0	0	5	3	4	.	.
CC1(C2CC2)NC(=O)N(CC(=O)N2CCN(c3ccccc3)CC2)C1=O (stereo unspecified)	6.7*	-1	0	0	1	1	0	0
Cc1cc(C)c2nc(SCC(=O)N3CC(=O)Nc4ccccc43)c(C#N)cc2c1	4.8*	-1	-1	-2	-2	2	10*	-7
Nn1c(SCC(=O)Nc2cccc3ccccc23)nnc1-c1n[nH]c2c1CCC2	-1	-1	.	-2	0	.	.	.
c1ccc(SCc2cn3cccnc3n2)nc1	1	-1	-1	-1	9	0	.	.
O=C(O)c1cccc(N/N=C/c2cn(-c3ccccc3)nc2-c2cccs2)c1	6.4*	-1	2	0	4	7	18*	9.2*
Clc1cccc(-c2nc3ccc(Br)cn3c2Cc2ccccc2)c1	6.7*	-1	.	1	4	.	4.6*	1
CCOC(=O)c1c(C)[nH]c(C(=O)OCc2ccccc2)c1C	15*	1.9*	1	4	12*	5	12*	5.5*
Cc1cc(S(=O)(=O)Nc2ccc(C(=O)NCC3(N4CCCCC4)CCCCC3)cc2)ccc1F	7.4*	0	2	1	1	4	7.6*	6.1*
C=CCn1cnc2c(sc3nc(C)cc(C)c32)c1=O	0	-1	1	0	3	5	.	.
O=C(CCS(=O)(=O)c1ccccc1)NC1CCCCC1	4.7*	-1	0	0	3	2	5.8*	4.0*
CCOC(=O)N1C(=O)C[C@](Sc2ccc(OC)cc2)(C(=O)N2CCOCC2)[C@H]1c1ccc(OC)cc1	-2	-1	.	0	4	.	.	.
O=C(C[n+]1cccc(/C=N/O)c1)NC(=O)Nc1ccccc1	0	-1	.	-1	0	.	.	.
CCN=c1scc(-c2ccco2)n1/N=C/c1ccc(OC)c(O)c1	5.0*	0	2	3	10	7	15*	7.3*
Cc1ccc(C(=O)N/N=C/c2cc(Br)ccc2O)cn1	-2	-2	-4	-2	-11	-5	.	.
CCN(c1ccccc1)S(=O)(=O)c1cccc(C(=O)OCC(=O)c2c(N)n(C)c(=O)n(C)c2=O)c1	-2	-1	0	-1	1	-2	.	.
COCCNc1c2c(nc3ccccc13)CCC2	0	-1	-1	-3	0	0	.	.
C=C(c1ccc2nc(NC(=O)OC)[nH]c2c1)c1cccs1	7.7*	0	0	2	5	6	37*	-8
